# Measured values published in PMC7862700, “An all-to-all approach to the identification of sequence-specific readers for epigenetic DNA modifications on cytosine”.
# Tests used:
# Experiment in all cases: DAPPL (digital affinity profiling via proximity ligation, sequencing); 10 mM Tris-HCl pH 7.5, 50 mM NaCl, 1 mM DTT, 4% glycerol, room temperature, 30 min; GST-TFs on glutathione beads, 16-mer random dsDNA library, 0.1% formaldehyde crosslink after washing; high values mean tight binding
# [1] = target: T1, FEV (Homo sapiens, UniProt Q99581 1-238); conditions: protein: recombinant; tags: N-terminal GST; dsDNA, one strand shown
# T1 sequence: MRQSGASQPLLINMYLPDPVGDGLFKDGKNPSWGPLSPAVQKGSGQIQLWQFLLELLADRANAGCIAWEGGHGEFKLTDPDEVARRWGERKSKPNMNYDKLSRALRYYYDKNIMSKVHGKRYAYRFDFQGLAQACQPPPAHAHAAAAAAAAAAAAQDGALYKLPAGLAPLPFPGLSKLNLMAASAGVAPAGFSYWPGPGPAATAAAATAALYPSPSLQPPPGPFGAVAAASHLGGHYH
# Method in brief: (§1)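 Binding signal is each hexamer's read frequency for a factor divided by its frequency in the tag-only sample. The factors were GST-fused human transcription factors from yeast, captured on glutathione beads, DNA-barcoded and pooled with that sample. Pools were incubated with 200 nmole of a random double-stranded 16-mer DNA library in Tris/NaCl/DTT/glycerol buffer at room temperature for 30 min, then washed, crosslinked with 0.1% formaldehyde, proximity-ligated with BsaI/T4 ligase (1 h, 37 °C), PCR-amplified and sequenced on an Illumina NextSeq500.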
# [2] = target: ETV5 (Homo sapiens, UniProt P41161 1-510); conditions: protein: recombinant; tags: N-terminal GST; dsDNA, one strand shown
# Method in brief: as §1
# [3] = target: HSF1 (Homo sapiens, UniProt Q00613 1-529); conditions: protein: recombinant; tags: N-terminal GST; chain copies: 3; dsDNA, one strand shown
# Method in brief: as §1
# [4] = target: T2, SPIC (Homo sapiens, UniProt Q8N5J4 1-248); conditions: protein: recombinant; tags: N-terminal GST; dsDNA, one strand shown
# T2 sequence: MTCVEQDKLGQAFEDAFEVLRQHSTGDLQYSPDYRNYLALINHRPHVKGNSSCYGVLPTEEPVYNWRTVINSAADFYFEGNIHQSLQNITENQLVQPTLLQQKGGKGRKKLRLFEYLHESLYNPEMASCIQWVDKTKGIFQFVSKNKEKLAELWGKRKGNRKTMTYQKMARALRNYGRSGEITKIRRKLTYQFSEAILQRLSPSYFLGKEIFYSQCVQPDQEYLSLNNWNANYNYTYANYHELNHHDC
# Method in brief: as §1
# [5] = target: ELF4 (Homo sapiens, UniProt Q99607 1-663); conditions: protein: recombinant; tags: N-terminal GST; dsDNA, one strand shown
# Method in brief: as §1
# [6] = target: T3, ELK4 (Homo sapiens, UniProt P28324-2 1-405); conditions: protein: recombinant; tags: N-terminal GST; dsDNA, one strand shown
# T3 sequence: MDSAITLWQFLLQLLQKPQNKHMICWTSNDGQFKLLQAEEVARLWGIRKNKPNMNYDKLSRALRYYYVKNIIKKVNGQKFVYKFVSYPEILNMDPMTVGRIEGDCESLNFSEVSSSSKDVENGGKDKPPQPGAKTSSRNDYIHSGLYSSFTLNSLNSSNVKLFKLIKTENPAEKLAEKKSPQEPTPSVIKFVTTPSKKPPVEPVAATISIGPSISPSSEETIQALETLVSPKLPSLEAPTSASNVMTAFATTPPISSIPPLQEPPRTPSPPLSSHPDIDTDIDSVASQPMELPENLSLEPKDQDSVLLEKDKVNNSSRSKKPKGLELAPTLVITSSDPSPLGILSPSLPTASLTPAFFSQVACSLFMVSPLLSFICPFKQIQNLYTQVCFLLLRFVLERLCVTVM
# Method in brief: as §1
# [7] = target: T4, ETV2 (Homo sapiens, UniProt O00321 1-342); conditions: protein: recombinant; tags: N-terminal GST; dsDNA, one strand shown
# T4 sequence: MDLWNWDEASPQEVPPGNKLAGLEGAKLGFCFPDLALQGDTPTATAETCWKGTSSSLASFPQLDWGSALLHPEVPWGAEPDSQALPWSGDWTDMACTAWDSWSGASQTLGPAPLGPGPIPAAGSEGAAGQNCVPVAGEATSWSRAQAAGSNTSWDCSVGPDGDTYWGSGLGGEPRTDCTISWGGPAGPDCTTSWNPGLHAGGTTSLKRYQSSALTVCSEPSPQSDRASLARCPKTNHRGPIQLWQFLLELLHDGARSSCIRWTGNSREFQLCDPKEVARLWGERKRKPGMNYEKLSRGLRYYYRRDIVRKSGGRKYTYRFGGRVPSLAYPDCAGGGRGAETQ
# Method in brief: as §1
# [8] = target: T5, ELF3 (Homo sapiens, UniProt P78545 1-371); conditions: protein: recombinant; tags: N-terminal GST; dsDNA, one strand shown
# T5 sequence: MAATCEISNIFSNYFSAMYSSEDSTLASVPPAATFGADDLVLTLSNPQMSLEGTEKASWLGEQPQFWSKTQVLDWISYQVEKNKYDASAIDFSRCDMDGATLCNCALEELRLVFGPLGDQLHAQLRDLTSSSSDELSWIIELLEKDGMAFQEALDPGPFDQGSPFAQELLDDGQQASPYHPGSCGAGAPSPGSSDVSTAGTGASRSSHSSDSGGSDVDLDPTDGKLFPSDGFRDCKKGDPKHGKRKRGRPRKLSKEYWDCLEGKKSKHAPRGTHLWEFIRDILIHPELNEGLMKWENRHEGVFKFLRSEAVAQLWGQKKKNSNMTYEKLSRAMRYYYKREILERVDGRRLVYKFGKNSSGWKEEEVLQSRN
# Method in brief: as §1
# [9] = target: CRX (Homo sapiens, UniProt O43186 1-299); conditions: protein: recombinant; tags: N-terminal GST; dsDNA, one strand shown
# Method in brief: as §1
# [10] = target: ETV1 (Homo sapiens, UniProt P50549 1-477); conditions: protein: recombinant; tags: N-terminal GST; dsDNA, one strand shown
# Method in brief: as §1
# [11] = target: T6, ERF (Homo sapiens, UniProt P50548 1-548); conditions: protein: recombinant; tags: N-terminal GST; dsDNA, one strand shown
# T6 sequence: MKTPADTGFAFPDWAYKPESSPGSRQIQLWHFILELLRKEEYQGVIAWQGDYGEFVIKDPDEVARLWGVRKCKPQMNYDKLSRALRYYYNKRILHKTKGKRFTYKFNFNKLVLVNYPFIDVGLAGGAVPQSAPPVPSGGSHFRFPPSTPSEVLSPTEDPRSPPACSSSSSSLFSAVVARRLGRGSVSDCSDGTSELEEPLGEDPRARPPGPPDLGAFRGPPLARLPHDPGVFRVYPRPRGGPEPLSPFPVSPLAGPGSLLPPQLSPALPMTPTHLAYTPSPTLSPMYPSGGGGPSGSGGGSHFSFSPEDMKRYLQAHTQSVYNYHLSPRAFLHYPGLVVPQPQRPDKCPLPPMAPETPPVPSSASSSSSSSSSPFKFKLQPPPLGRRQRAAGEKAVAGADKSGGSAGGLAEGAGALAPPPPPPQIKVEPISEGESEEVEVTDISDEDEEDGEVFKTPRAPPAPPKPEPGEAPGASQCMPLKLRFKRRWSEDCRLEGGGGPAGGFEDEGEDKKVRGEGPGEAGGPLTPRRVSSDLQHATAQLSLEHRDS
# Method in brief: as §1
# [12] = target: T7, ETV3L (Homo sapiens, UniProt Q6ZN32 1-361); conditions: protein: recombinant; tags: N-terminal GST; dsDNA, one strand shown
# T7 sequence: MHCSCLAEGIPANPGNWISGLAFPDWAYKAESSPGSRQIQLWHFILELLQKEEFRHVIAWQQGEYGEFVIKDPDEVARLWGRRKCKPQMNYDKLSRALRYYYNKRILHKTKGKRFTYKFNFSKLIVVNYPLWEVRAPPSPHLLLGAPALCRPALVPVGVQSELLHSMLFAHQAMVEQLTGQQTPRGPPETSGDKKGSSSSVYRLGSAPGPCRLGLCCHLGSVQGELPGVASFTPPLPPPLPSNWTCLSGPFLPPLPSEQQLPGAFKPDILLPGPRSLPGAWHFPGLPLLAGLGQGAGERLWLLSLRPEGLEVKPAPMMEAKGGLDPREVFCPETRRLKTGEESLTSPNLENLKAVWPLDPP
# Method in brief: as §1
# [13] = target: T8, ETS2 (Homo sapiens, UniProt P15036 1-469); conditions: protein: recombinant; tags: N-terminal GST; dsDNA, one strand shown
# T8 sequence: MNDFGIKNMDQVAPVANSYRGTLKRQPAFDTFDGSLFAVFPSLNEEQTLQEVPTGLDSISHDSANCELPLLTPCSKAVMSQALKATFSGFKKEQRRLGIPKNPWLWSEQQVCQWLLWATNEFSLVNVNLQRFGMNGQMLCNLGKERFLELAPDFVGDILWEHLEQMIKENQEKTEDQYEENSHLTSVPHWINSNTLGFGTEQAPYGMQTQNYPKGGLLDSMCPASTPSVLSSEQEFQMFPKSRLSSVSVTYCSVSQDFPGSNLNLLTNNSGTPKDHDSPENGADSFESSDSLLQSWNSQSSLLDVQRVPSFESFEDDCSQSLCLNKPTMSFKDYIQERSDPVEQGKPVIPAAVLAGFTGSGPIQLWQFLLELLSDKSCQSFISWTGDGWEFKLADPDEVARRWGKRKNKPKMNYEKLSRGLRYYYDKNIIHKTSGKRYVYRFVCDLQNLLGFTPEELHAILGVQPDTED
# Method in brief: as §1
# [14] = target: T9, SPDEF (Homo sapiens, UniProt O95238 1-335); conditions: protein: recombinant; tags: N-terminal GST; dsDNA, one strand shown
# T9 sequence: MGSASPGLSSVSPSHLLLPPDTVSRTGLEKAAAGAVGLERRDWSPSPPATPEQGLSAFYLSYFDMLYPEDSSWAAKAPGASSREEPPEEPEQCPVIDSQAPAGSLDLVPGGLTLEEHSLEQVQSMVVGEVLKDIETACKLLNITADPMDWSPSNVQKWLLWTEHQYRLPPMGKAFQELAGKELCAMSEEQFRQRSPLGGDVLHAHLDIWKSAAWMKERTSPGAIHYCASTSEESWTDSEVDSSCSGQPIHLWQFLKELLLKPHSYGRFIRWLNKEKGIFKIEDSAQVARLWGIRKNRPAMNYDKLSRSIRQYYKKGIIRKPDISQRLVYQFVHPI
# Method in brief: as §1
# [15] = target: T10, ETV7 (Homo sapiens, UniProt Q9Y603 1-341); conditions: protein: recombinant; tags: N-terminal GST; dsDNA, one strand shown
# T10 sequence: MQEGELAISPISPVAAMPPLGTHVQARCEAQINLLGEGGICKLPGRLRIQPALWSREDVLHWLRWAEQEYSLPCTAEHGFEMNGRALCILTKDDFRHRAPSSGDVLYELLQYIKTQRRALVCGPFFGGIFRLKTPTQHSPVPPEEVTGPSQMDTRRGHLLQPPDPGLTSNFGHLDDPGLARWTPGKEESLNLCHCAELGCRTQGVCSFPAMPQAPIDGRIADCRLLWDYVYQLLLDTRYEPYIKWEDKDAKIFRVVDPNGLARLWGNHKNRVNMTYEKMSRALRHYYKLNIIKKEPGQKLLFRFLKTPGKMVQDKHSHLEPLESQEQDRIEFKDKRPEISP
# Method in brief: as §1
# [16] = target: T11, ELF5 (Homo sapiens, UniProt Q9UKW6-2 1-255); conditions: protein: recombinant; tags: N-terminal GST; dsDNA, one strand shown
# T11 sequence: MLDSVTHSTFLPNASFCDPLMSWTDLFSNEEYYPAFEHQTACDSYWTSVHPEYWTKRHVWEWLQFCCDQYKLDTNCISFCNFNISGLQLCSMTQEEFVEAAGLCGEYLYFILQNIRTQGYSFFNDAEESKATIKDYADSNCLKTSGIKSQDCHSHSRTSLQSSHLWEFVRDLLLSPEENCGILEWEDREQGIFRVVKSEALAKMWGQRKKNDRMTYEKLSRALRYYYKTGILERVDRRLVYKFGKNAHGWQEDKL
# Method in brief: as §1
# [17] = target: T12, ETV3 (Homo sapiens, UniProt P41162-2 1-143); conditions: protein: recombinant; tags: N-terminal GST; dsDNA, one strand shown
# T12 sequence: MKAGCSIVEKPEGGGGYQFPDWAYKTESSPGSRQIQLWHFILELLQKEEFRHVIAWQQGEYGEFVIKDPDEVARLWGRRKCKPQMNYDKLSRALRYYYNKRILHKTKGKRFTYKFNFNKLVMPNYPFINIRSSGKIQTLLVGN
# Method in brief: as §1
# [18] = target: ETV6 (Homo sapiens, UniProt P41212 1-452); conditions: protein: recombinant; tags: N-terminal GST; dsDNA, one strand shown
# Method in brief: as §1
# ELF4, sequence (Q99607 whole entry): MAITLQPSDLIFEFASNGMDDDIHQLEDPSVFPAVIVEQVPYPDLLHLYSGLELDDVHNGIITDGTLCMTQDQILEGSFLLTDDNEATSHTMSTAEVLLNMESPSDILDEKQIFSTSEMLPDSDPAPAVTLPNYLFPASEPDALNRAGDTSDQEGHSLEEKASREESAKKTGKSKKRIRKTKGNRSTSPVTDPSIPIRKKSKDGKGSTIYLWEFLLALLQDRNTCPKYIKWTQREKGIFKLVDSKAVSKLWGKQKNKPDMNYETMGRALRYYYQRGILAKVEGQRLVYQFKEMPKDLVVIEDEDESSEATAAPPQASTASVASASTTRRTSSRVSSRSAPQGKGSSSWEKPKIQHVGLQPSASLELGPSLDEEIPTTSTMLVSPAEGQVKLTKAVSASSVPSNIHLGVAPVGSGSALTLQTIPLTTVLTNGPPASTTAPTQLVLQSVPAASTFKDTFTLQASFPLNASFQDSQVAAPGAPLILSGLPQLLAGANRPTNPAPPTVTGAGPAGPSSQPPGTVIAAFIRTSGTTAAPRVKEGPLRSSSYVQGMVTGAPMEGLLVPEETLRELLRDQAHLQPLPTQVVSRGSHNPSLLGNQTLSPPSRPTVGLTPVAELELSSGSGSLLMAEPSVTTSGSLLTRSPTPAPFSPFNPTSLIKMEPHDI
# ETV1, sequence (P50549 whole entry): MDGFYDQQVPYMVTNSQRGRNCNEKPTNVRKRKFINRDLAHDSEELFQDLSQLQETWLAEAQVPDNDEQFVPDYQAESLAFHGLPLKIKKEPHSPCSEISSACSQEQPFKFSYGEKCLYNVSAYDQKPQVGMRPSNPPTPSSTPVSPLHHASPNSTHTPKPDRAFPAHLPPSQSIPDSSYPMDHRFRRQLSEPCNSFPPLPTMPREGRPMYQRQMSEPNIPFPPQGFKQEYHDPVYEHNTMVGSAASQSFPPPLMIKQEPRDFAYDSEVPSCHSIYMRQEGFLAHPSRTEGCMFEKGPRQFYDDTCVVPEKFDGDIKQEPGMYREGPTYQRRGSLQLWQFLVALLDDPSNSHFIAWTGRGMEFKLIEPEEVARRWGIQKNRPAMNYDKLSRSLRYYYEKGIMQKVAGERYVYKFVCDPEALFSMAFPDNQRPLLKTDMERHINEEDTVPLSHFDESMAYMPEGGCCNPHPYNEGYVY
# HSF1, sequence (Q00613 whole entry): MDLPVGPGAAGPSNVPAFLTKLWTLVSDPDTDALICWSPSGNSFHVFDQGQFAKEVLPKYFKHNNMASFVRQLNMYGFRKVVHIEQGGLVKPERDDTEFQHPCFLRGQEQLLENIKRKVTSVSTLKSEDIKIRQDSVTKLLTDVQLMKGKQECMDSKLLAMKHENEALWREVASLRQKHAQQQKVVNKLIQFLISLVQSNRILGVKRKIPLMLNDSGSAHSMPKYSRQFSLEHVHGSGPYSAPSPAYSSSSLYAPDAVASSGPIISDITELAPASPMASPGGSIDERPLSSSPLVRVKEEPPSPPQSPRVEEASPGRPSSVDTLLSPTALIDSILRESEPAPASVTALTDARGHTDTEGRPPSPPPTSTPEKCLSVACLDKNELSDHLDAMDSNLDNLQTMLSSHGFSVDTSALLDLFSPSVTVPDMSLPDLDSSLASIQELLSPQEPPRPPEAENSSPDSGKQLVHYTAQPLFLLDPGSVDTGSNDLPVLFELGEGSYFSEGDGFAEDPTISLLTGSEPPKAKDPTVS
# CRX, sequence (O43186 whole entry): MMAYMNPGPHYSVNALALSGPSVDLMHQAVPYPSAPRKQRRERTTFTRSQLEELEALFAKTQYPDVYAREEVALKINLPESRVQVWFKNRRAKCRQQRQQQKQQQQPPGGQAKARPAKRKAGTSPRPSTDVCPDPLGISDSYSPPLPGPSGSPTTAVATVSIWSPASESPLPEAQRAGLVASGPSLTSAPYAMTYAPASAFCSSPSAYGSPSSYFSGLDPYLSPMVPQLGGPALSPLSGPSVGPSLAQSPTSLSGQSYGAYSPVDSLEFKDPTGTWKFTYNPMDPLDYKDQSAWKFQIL
# ETV5, sequence (P41161 whole entry): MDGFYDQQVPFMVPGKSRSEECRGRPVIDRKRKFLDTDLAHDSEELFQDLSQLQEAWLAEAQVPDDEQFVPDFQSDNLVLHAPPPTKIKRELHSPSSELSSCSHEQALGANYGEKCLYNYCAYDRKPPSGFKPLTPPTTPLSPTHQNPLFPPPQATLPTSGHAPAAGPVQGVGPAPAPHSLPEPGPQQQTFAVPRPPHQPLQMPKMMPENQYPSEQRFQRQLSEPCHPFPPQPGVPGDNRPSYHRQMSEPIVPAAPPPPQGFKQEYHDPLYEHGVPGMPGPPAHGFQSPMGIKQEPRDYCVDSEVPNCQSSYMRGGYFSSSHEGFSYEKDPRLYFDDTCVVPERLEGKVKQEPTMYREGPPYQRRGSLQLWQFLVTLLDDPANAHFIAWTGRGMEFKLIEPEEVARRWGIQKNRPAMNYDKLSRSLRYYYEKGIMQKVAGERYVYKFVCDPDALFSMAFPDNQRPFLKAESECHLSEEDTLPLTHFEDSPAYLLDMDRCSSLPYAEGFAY
# ETV6, sequence (P41212 whole entry): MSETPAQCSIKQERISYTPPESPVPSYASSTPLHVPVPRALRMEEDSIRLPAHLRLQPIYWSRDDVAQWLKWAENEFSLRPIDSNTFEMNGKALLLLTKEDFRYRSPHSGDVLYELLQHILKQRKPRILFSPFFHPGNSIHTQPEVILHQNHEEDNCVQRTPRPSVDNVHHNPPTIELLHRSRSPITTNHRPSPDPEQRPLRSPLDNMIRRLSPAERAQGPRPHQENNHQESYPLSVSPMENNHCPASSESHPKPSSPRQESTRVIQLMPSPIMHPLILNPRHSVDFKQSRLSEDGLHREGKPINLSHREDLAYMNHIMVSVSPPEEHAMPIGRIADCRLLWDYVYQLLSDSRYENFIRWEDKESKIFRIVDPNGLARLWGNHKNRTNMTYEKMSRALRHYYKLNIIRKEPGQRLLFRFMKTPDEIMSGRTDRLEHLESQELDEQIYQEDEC
sequence,measurement,setting,value
TTTGGG,binding signal,[1],"1.31 fold enrichment (6-mer frequency, TF over GST control)"
same,binding signal,[2],"1.39 fold enrichment (6-mer frequency, TF over GST control)"
same,binding signal,[3],"1.36 fold enrichment (6-mer frequency, TF over GST control)"
same,binding signal,[4],"1.16 fold enrichment (6-mer frequency, TF over GST control)"
same,binding signal,[5],"1.41 fold enrichment (6-mer frequency, TF over GST control)"
same,binding signal,[6],"1.41 fold enrichment (6-mer frequency, TF over GST control)"
same,binding signal,[7],"1.42 fold enrichment (6-mer frequency, TF over GST control)"
same,binding signal,[8],"1.7 fold enrichment (6-mer frequency, TF over GST control)"
same,binding signal,[9],"1.57 fold enrichment (6-mer frequency, TF over GST control)"
same,binding signal,[10],"1.43 fold enrichment (6-mer frequency, TF over GST control)"
same,binding signal,[11],"1.39 fold enrichment (6-mer frequency, TF over GST control)"
same,binding signal,[12],"1.46 fold enrichment (6-mer frequency, TF over GST control)"
same,binding signal,[13],"1.3 fold enrichment (6-mer frequency, TF over GST control)"
same,binding signal,[14],"1.25 fold enrichment (6-mer frequency, TF over GST control)"
same,binding signal,[15],"1.29 fold enrichment (6-mer frequency, TF over GST control)"
same,binding signal,[16],"1.26 fold enrichment (6-mer frequency, TF over GST control)"
same,binding signal,[17],"1.32 fold enrichment (6-mer frequency, TF over GST control)"
same,binding signal,[18],"1.3 fold enrichment (6-mer frequency, TF over GST control)"
